Screening data: PubChem BioAssay, several laboratories
Rows were chosen to be rich in hits. Some 3.5% of all compounds tested hit in one or more screens of this group.
ERa coact inh = blocks coactivator binding to human estrogen receptor alpha; P03372; TR-FRET ER-alpha LBD / SRC-1 peptide, estradiol-bound; inhibition, % at 25.6 µM; 1.7% of 86,000 active; AID 629; in the data active means inhibition above about 50%;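 further: 0% = receptor plus peptide control and 100% = peptide only without receptor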
ERa SRC1 pot = enhances coactivator binding to human estrogen receptor alpha; P03372; TR-FRET ERalpha-LBD/SRC-Cy5 coactivator binding, 2 h; 100 = basal binding, no effect; coactivator binding (% of control), % at 25.6 µM; 1.3% of 86,000 active; in the data active means activity above about 200%;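 further: binding measured in presence of low estradiol as agonist stimulus; 0% = peptide alone without receptor and 100% = receptor with peptide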
FAK blocker = FAK (human) kinase inhibition. Q05397. biochemical FAK kinase activity assay. inhibition, %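 (tested at 7 µM)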. 0.84% of 97,000 active. AID 727;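 further: 0% = DMSO and 100% = reference compound high control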
ERb coact inh = blocks coactivator binding to human estrogen receptor beta | inhibition, % at 25.6 µM | Q92731 | 1.3% of 86,000 active | TR-FRET ER-beta LBD / SRC1-Cy5 peptide binding; receptor agonist-loaded with 1 µM estradiol;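 active means compounds whose percent inhibition of the receptor-coactivator binding signal exceeds about 50% in the single-dose screen, limit read from the data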;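 further: 0% = receptor plus peptide wells without compound and 100% = peptide-only wells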
CD11b adhes inh = CD11b/CD18-fibrinogen binding inhibition. P05107+P11215. K562 CD11b/CD18 adhesion to fibrinogen, ATPlite luminescence; Mn2+ added to activate the integrin. inhibition, % at 10 µM. 0.54% of 93,000 active;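 active means primary inhibition of 50% or more at 10 µM, then 40% or more on retest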
Target sequence (P05107 whole entry, looked up, other chains not shown): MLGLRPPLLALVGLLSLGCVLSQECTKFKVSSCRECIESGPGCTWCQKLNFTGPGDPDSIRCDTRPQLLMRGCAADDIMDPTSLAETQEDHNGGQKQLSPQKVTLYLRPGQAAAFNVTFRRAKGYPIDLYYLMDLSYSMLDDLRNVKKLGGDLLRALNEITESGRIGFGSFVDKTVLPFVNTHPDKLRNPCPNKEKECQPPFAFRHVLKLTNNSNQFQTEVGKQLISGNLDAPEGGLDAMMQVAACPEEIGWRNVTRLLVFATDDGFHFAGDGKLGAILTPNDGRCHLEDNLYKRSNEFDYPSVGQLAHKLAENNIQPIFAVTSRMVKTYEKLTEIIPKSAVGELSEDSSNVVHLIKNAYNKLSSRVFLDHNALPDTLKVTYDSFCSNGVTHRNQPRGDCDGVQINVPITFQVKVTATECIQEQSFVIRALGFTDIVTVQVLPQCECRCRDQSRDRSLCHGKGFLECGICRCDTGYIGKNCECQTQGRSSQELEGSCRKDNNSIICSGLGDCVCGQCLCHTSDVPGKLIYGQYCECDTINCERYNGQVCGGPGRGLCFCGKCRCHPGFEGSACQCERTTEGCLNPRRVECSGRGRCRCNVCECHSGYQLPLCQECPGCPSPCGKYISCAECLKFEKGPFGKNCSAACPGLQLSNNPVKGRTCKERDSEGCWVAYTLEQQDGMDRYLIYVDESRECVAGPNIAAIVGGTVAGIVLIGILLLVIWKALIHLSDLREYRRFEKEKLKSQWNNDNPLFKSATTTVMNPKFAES
Mac1 fbg enh = enhancers of human CD11b/CD18 binding to fibrinogen. P05107+P11215. K562 CD11b/CD18 adhesion to fibrinogen, ATPlite luminescence. activation, % at 10 µM. 0.07% of 93,000 active;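 active means 10 µM primary screen giving 50% or more activity, confirmed by 40% or more on retest at that dose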
FAK inh conf = confirmation of human focal adhesion kinase (FAK) inhibitors; shares compounds with FAK blocker; FAK kinase biochemical inhibition assay; inhibition, % at 7 µM; 28% of 750 active
* hit, by the source's call; . = no result given; [ ] = remark or other dose. Unless noted, no stated cut-off is given here; in the data, active means inhibition above about 19%; inactive means the rest.

SMILES	ERa coact inh	ERa SRC1 pot	FAK blocker	ERb coact inh	CD11b adhes inh	Mac1 fbg enh	FAK inh conf
Cc1nc2ccc(NC3=NCCCCC3)cc2s1	7	85	-1	15	-7	-3	.
CCc1ccccc1N(CC(=O)NCc1ccco1)C(=O)c1snc(C(N)=O)c1N	26	89	41*	15	-3	0	15
COc1cc(NS(=O)(=O)c2ccc(OC)c(OC)c2)cc(OC)c1	-3	103	0	-1	-11	-1	.
CCOC(=O)Cc1csc(-n2sc3ccccc3c2=O)n1	.	.	-3	.	-26	29	.
Cc1ccc(-n2ncc3c(=O)[nH]c(SCC(=O)N4CCOCC4)nc32)cc1	-4	108	7	-10	-30	-4	.
CCOC(=O)CCC(NC(=O)c1cncc(O)c1)C(=O)OCC (stereo not given)	-16	112	-2	7	1	-5	.
O=c1[nH]c2ccccc2n1CCCSc1cnc2ccccc2n1	1	98	42*	0	4	17	14
O=c1oc2ccccc2c(Nc2ccc3ccccc3c2)c1[N+](=O)[O-]	71*[fluorescence artefact?]	54	24*	18	1	-3	6
O=c1[nH]c(=S)[nH]nc1Cc1ccccc1	4	128	-4	-2	12	2	.
COc1ccc(-c2cn[nH]c2N)c(OC)c1	1	130	31*	-3	-12	-5	1
Cc1ccc(C(=O)O/N=C\c2ccc(N3CCCCC3)c([N+](=O)[O-])c2)cc1	.	.	-2	.	.	.	.
O=C(N/N=C/C=C/c1ccccc1)c1cc2c(ccc3ccccc32)o1	.	.	42*	.	.	.	17
COCCNC(=O)Nc1ccc2nc(C)sc2c1	-6	95	0	-7	.	.	.
c1ccc(COc2ccc(OCCCCN3CCCC3)cc2)cc1	.	.	.	.	0	5	.
COc1ccc(N2Cc3cccc(C(=O)NC(C)CCc4ccco4)c3C2=O)cc1 (stereo not given)	69*[fluorescence artefact?]	98	33*	49	9	10	5
Cc1ccc2nc(/C(C#N)=C\c3ccc(N4CCCCC4)c([N+](=O)[O-])c3)[nH]c2c1	82*	74	24*	36	1	68	18
O=C1c2ccccc2-c2onc3ccc(NCCCn4ccnc4)c1c23	70*[fluorescence artefact?]	89	36*	27	7	31	27*
O=S(=O)(c1ccc(Oc2ccc(-c3nnco3)cc2)nc1)N1CCC(Cc2ccccc2)CC1	75*[fluorescence artefact?]	99	19*	31	-24	3	8
COC(=O)c1[nH]c2ccccc2c1NC(=O)CN1CCC(C(N)=O)(N2CCCCC2)CC1	-10	113	0	-7	1	5	.
CCOC(=O)c1ccc2nc(NC(=O)c3ccco3)sc2c1	5	105	4	-1	.	.	.
Nc1nc2ccc([N+](=O)[O-])c(N)c2s1	.	.	25*	.	.	.	6
COc1ccc(CNC(=O)COC(=O)c2cc(-c3cccs3)nc3ccccc23)cc1OC	37	72	2	6	-4	30	.
CC(C)(C)c1nc(SCC(=O)Nc2ccc(N3CCOCC3)cc2)c2ccccc2n1	4	178	32*	8	.	.	15
COc1ccc(C(=O)Nc2ccc(S(=O)(=O)Nc3nccnc3OC)cc2)cc1	.	.	1	.	-6	4	.
Cc1c(N2C(=O)c3ccc4c5c(ccc(c35)C2=O)CC4)c(=O)n(-c2ccccc2)n1C	95*[fluorescence artefact?]	-1	70*	92*[fluorescence artefact?]	-33	62	41*
SMILES	ERa coact inh	ERa SRC1 pot	FAK blocker	ERb coact inh	CD11b adhes inh	Mac1 fbg enh	FAK inh conf
O=C(Cn1c2ccccc2c(=O)c2ccccc21)N/N=C/c1cc([N+](=O)[O-])ccc1N1CCCCCC1	.	.	69*	.	-9	107*	80*
Cc1cc(Cl)ccc1OC(C)C(=O)Nc1ccc(S(=O)(=O)Nc2cnc3ccccc3n2)cc1 (stereo not given)	.	.	7	.	.	.	.
O=C(Nc1nnc(-c2ccccc2)o1)c1ccc(Cl)cc1	6	87	-1	3	16	0	.
CC1(C)Cc2c(C#N)c(N3CCN(C(=O)c4ccccc4Cl)CC3)nc(-c3ccco3)c2CS1	.	.	25*	.	0	10	-1
Cn1c(=O)c2c(nc(NCc3ccc4c(c3)OCO4)n2Cc2ccc(F)cc2)n(C)c1=O	-21	99	1	-22	-28	11	.
CCc1ccc(-n2c(=O)c3c(C)c(C(=O)N(C)C)sc3n(CC(=O)NCc3ccco3)c2=O)cc1	.	.	-4	.	-2	1	.
CCOC(=O)c1ccc(NC(=O)CSc2nc(C)cc(=O)[nH]2)cc1	90*	24	20*	84*[fluorescence artefact?]	-2	2	5
